# Assay outcomes: PubChem, National Center for Advancing Translational Sciences (NCATS)
# This excerpt belongs to a sample that is enriched for hits.
# RE007 growth inh = qHTS Assay for Inhibitors of the HIV-1 protein Vpr; Potency, µM (top dose mostly 92.2 µM), inactives show at the top dose activity change, negative = less growth, hits mostly inhibitors; S. pombe RE007 Vpr strain, BacTiter-Glo ATP luminescence, 24 h; AID 651644, 2012; actives 0.21% (n = 360,000); active = well fitted falling curve with a large enough effect; inconclusive = small, poorly fitted or top-dose-only effect; inactive = no such curve, though single readings can be large or run the other way; also: potency is read from the fitted curve at half-maximal effect; % is scaled to controls: 0 for no effect and ±100 for the full control effect; nearly all actives have a fitted effect of over 50% in size
#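 Fission yeast strain RE007, carrying one chromosomally integrated HIV-1 vpr copy, was seeded at OD 0.01 in PMG+AL medium with 23 nL pinned compound. After 24 h at 30 °C and 99% humidity, viability was read by BacTiter-Glo luminescence.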
# CHX counter = Cycloheximide Counterscreen for Small Molecule Inhibitors of Shiga Toxin; AID 2314, 2010; cell reporter, cycloheximide protein synthesis inhibition counterscreen; actives 12% (n = 300,000); max response, %; in the data active = max response mostly above about 13%, no sharp cut-off; inactive = mostly below about 14%; also: read at 38.3 µM for the half of the compounds with a filed dose; 0% is about no effect
# LmPK inh = qHTS Assay for Inhibitors of Leishmania Mexicana Pyruvate Kinase (LmPK). Q27686. purified LmPK, Kinase-Glo ATP luminescence, 1 h. Potency, µM (top dose mostly 57.5 µM), for inactives: at the top dose activity change, negative = inhibition, usual class: inhibitors. actives 0.37% (n = 290,000). AID 1721, 2009; also: potency is read from the fitted curve at half-maximal effect; % is scaled to controls: 0 for no effect and ±100 for the full control effect
#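 In 50 mM imidazole pH 7.2 with 7 mM MgCl2, LmPK (0.1 nM) turned over PEP (0.5 mM) and ADP (0.1 mM) for 1 h at room temperature. Luciferase read-out of ATP.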
# FBPA Giardia inh = qHTS Assay for Inhibitors of Fructose-1,6-bisphosphate Aldolase from Giardia Lamblia | A8B2U2 | purified Giardia FBPA | Potency, µM (series often up to 59.6 µM), for inactives: top-dose activity, negative = inhibition, actives largely listed as inhibitors | actives 0.71% (n = 290,000) | AID 2451, 2010; also: potency is read from the fitted curve at half-maximal effect; % is scaled to controls: 0 for no effect and ±100 for the full control effect; nearly all actives have a fitted effect of over 55% in size
# Target sequence (A8B2U2 whole entry, looked up): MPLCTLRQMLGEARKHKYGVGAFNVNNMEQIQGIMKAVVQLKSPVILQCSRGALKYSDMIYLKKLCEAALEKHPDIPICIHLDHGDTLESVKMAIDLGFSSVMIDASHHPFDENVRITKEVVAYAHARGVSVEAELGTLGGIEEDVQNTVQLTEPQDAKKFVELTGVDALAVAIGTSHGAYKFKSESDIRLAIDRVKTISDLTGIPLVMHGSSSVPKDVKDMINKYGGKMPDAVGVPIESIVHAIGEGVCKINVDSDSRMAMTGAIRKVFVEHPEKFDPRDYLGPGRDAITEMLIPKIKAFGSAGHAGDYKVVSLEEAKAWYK
#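 Giardia FBPA (40 nM reagent) was preincubated 10 min at RT with compound (up to 57.5 uM final), then substrate plus GAPDH/TPI/NAD/arsenate coupling system with diaphorase/resazurin was added; resorufin fluorescence (525/598 nm) was read after 20 min.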
# Shiga toxin inh = A qHTS for Small Molecule Inhibitors of Shiga Toxin; Vero cells, Shiga toxin protein synthesis inhibition reporter; inhibition, % at 38.7 µM; actives 9.2% (n = 290,000); AID 2315, 2010; in the data active = inhibition mostly above about 28%, no sharp cut-off; inactive = mostly below about 43%; also: 0% is about no effect
# TbPYK inhibitor = qHTS of Trypanosoma Brucei Inhibitors; pyruvate kinase (Trypanosoma brucei), Q57TT1; TbPYK enzyme, Kinase-Glo Plus ATP luminescence, 45 min; Potency, µM (highest dose often 76.8 µM), without a hit: at the highest dose activity, negative = inhibition, most hits filed as inhibitors; actives 0.12% (n = 410,000); AID 624173, 2012; also: potency is read from the fitted curve at half-maximal effect; % is scaled to controls: 0 for no effect and ±100 for the full control effect; nearly all actives have a fitted effect of over 50% in size
#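 Assay buffer: 50 mM TEA pH 7.2, 100 mM KCl, 10 mM MgCl2, 0.05% BSA, 0.01% Tween-20. Pyruvate kinase from T. brucei plus substrate met compound, then ADP (130 uM final). Luminescence was read post 45 min RT.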
# * marks the source's active call; other numbers are inactive results; ? = inconclusive; . = no result given; [ ] = dose if it differs, or a comment. Unless noted, calls follow the shape of the dose curve; as a rule, active = well fitted curve in the direction sought with a large enough effect; inconclusive = small, poorly fitted or top-dose-only effect, or another doubt; inactive = no such curve, though single readings can be large; an effect the other way counts as inactive or inconclusive.
SMILES,RE007 growth inh,CHX counter,LmPK inh,FBPA Giardia inh,Shiga toxin inh,TbPYK inhibitor
CN(C)S(=O)(=O)c1cccc(C(=O)OCC(=O)Nc2sccc2C#N)c1,4%,56*,12%,9%,75*,1%
Cn1cc(C(=O)c2ccccc2)cc1-c1nc2ccccc2n1C,-3%,13*,5%,-2%,31,-2%
CCn1c(-c2sc(-c3ccccc3)nc2C)n[nH]c1=S,19%,-4,1%,5%,-22,?
CC(C)OCCCn1c(=O)c2ccccc2n2c(-c3ccc(F)cc3)nnc12,.,.,.,.,.,-12%
CCc1ccccc1NC(=O)COc1ccc2c(c1)OCO2,-12%,15*,1%,0%,47*,-3%
Cc1nnc(SCc2ccc(Cl)c(Cl)c2)s1,21%,14*,9%,2%,22,-10%
Nc1cnc(-c2ccccc2)nc1Cl,-12%,16,-5%,3%,13*,1%
COc1ccccc1-n1cc(-c2ccccc2)c2c(=S)nc[nH]c21,1%,11,3%,-1%,-5,0%
Cc1occc1C(=O)Nc1ccc2c(c1)OCCO2,-15%,107*,13µM*,-24%,100*,-17%
Cc1nn(C)c2c1c(-c1ccccc1)cc(=O)n2CC(=O)NC(C)c1ccccc1 (configuration not stated),.,.,.,.,.,1%
O=S1(=O)C=C(Oc2ccc3ccccc3c2)c2ccccc21,-16%,7,6%,-12%,63,0%
CC(C)C(=O)OCc1cc(=O)n2nc(C3CC3)sc2n1,.,.,.,.,.,-27%
CC(=O)Nc1nc2ccc(-c3nc4ccccc4o3)cc2s1,-1%,61*,-4%,-2%,54*,-6%
Nc1nonc1-n1nnc(C(=O)N/N=C/c2ccc(OCc3ccccc3)cc2)c1COc1ccc(F)cc1,-2%,8,1%,6%,11,-4%
CCNC(=O)CSc1nnc(CN2CCCCCC2=O)n1-c1ccccn1,9%,8,-3%,2%,2,-4%
COc1cccc(CNC(=O)C(C)n2ncn3cccc3c2=O)c1OC (configuration not stated),.,.,.,.,.,2%
Cc1cnc(C(=O)NCCc2ccc(Cl)cc2)cn1,-7%,55*,-7%,.,73*,4%
O=C(Nc1ccccc1)N1CC2(CCN(C(=O)c3ccncc3)CC2)C1,.,.,.,5%,.,-5%
Cc1ccccc1NC(=O)c1nnn(-c2ccc3c(c2)OCCO3)c1N,6%,53*,-8%,.,80*,-9%
Cc1ccc(C(=O)Nc2cccc(O)c2)cc1S(=O)(=O)N1CCCCCC1,0%,54*,-6%,-1%,61*,1%
COc1ccc(N(Cc2cccs2)C(=O)Nc2ccccc2)cc1,.,.,.,.,.,-4%
CCC(C(=O)O)n1c2ccccc2c2cn[nH]c(=O)c21 (configuration not stated),17%,-2,7%,-6%,15,2%
CCCCC(=O)NC1(C(F)(F)F)C(=O)N(CC(C)C)C2=C1C(=O)CC(C)(C)C2 (configuration not stated),5%,30,0%,8%,44*,1%
CCOc1ccc(Nc2ncnc3c2cnn3C)cc1,10%,16*,0%,-1%,20,-1%
Cc1c(CNCCCc2ccccc2)c(C(=O)O)c(C)n1Cc1cccc(Cl)c1,.,.,.,.,.,-2%
SMILES,RE007 growth inh,CHX counter,LmPK inh,FBPA Giardia inh,Shiga toxin inh,TbPYK inhibitor
COc1ccc(N2C(=O)c3ccccc3NC2c2ccc(OC)c(COc3ccccn3)c2)cc1 (configuration not stated),5%,16*,0%,-2%,11,1%
Cc1cc(C)c(C)c(OCc2nc(-c3cccnc3)no2)c1,-24%[3.69 µM],-2,-6%,4%,2,.
O=c1[nH][nH]c(-c2ccccc2)c1-c1ccccc1,7%,.,.,.,.,-9%
Cc1nn(Cc2ccccc2Cl)c(Cl)c1C(=O)OCC(=O)NCc1ccco1,13%,11*,2%,6%,10,-3%
Cc1nc(-c2ccccc2)sc1-c1ccc(SCC(=O)Nc2ccccc2)nn1,.,.,.,.,.,1%
COc1ccc(/C=C/C(=O)c2ccc(C)c([N+](=O)[O-])c2)cc1O,.,46*,0%,-10%,79*,-21%
O=C(CC1CS(=O)(=O)CC1CC(=O)Nc1ccc2c(c1)OCCO2)Nc1ccc2c(c1)OCCO2 (configuration not stated),-7%,51*,-6%,-22%,107*,-10%
CC[C@@H]1CC=C[C@H]2[C@H]1C(=O)N(Cc1ccccc1)[C@H]2c1ccoc1,3%,12*,6%,-10%,58*,-10%
CCN1C(=O)/C(=C/N(C)c2ccccc2)OC1=S,-10%,25*,-8%,2%,67*,-4%
Cc1cc(-n2c(C)cc(C(=O)CN3C(=O)C(=O)N(C)C3=O)c2C)no1,20%,.,.,.,.,2%
CCOc1ccccc1NC(=O)COn1nnc2ccccc21,-14%,17*,2%,-1%,37,-2%
CC(=O)OCC1OC(C#Cc2ccc(C)cc2C)C=CC1OC(C)=O (configuration not stated),.,.,.,0%[12.9 µM],.,.
CN(C)CCN(C(=O)c1ccc2c(c1)OCCO2)c1nc2ccc(Cl)cc2s1,-1%,27*,6%[11.5 µM],-4%,36,-9%
COc1ccccc1NC(=O)c1cnc(SCC(=O)N2CCOCC2)n(C)c1=O,.,.,.,.,.,0%
O=c1c2cc(NC(=S)NCc3ccccn3)ccc2nc2n1CCCCC2,1%,7,-1%,-9%,-5,-12%
COCCNC(=O)CCCn1c(SCC(=O)Nc2ccc(F)cc2)nc2c(sc3ccccc32)c1=O,.,.,.,.,.,-2%
CC(=O)c1cccc(NC(=O)CCc2c(C)nc3c(-c4ccc(F)cc4)c(C)nn3c2C)c1,.,.,.,.,.,8%
CCC(=O)Nc1cccc(-c2nc3ccccc3o2)c1,-28%,16*,-3%,-4%,48,2%
S=c1c2c(nc3nc[nH]n13)CCC2,?,-1,-4%,2.5µM*,-5,-29%
